Results filed as inconclusive are left out. A call without a number means that no potency is given here. Active and inactive are the calls of the source. The call rests on the fitted dose curve; in most records, active means well fitted cell-killing curve with a large enough effect in the repeat runs; inconclusive means weak or mixed curves, or effect the other way; inactive means flat fitted curve, though single readings scatter.
Potency means the concentration at half of the fitted maximal effect.

The assay is described as follows: qHTS RealTime-Glo MT Cell Viability Assay in HEK293 cells - 32 hour (AID 1224868). Further: nearly all actives have a fitted effect of over 50% in size. On activity change, negative = cytotoxic: top concentration of the series differs between compounds. To be noted: RealTime-Glo luminescence; series mostly up to 76.8 µM. An excerpt:
National Center for Advancing Translational Sciences [NCATS]
NIH Chemical Genomics Center [NCGC]
U.S. Environmental Protection Agency [EPA]
National Institutes of Environmental Health Sciences [NIEHS]
National Toxicology Program [NTP]
U.S. Food and Drug Administration [FDA]
Measure of cell viability is critical in the cell-base assay. Analysis of cell viability is necessary for the characterization of cell responses to cytotoxic drugs and environmental stress. A RealTime-Glo MT Cell Viability Assay to monitor cell viability in real time of continues cell culture during 40 hours of compound treatment was used to screen Tox21 10K library compounds in Hek293 cells. The RealTime-Glo MT Cell Viability Assay is a nonlytic, homogeneous, bioluminescent method to measure cell viability in real time using a simple, plate-based method. The assay involves adding NanoLuc luciferase and a cell-permeant prosubstrate to cells in culture. Viable cells reduce the proprietary prosubstrate to generate a substrate for NanoLuc luciferase. This substrate diffuses from cells into the surrounding culture medium, where it is rapidly used by the NanoLuc Enzyme to produce a luminescent signal. The signal correlates with the number of viable cells, making the assay well suited for cytotoxicity studies.
Tox21 Assay Protocol Summary:
The mixture of Hek293 cell suspension and reagents were dispensed at 600cells/6 ul/well in 1536-well tissue culture treated black solid bottom plates using a Multidrop dispenser. After the assay plates were incubated at a 37 C/5% CO2 incubator for 5 hours, 23 nL of compounds dissolved in DMSO, positive and negative controls was transferred to the assay plate by a pintool work station. The plates were incubated at 37 C for 40 hours. The luminescence intensity were measured at 0h, 8h, 16h, 24h, 32h and 40h time points using ViewLux plate reader during compound treatment.
For orientation: In qHTS, concentration-response curves come from the screen itself.
With `Cc1ccc(N(CC2=NCCN2)c2cccc(O)c2)cc1`, the Potency result is “inactive”.

As to `CC(C)Cc1ccc(CC(=O)O)cc1`, the Potency result is “inactive”.

Consider `Cc1cccc(C)c1NC(=O)c1cc(S(N)(=O)=O)c(Cl)cc1O`, for which the Potency entry is “inactive”.

As for `CC(=O)c1ccc[nH]1`, the Potency entry was “inactive”.

Take `CC[C@H]1OC(=O)[C@H](C)[C@@H](O[C@H]2C[C@@](C)(OC)[C@@H](O)[C@H](C)O2)[C@H](C)[C@@H](O[C@@H]2O[C@H](C)C[C@H](N(C)C)[C@H]2O)[C@](C)(O)C[C@@H](C)C(=O)[C@H](C)[C@@H](O)[C@]1(C)O`: the Potency entry is “inactive”.

For the compound `Cc1c[nH]c2ccccc12`, the Potency entry is “inactive”.

As to `CCOCCC(=O)OCC`, the Potency result is “inactive”.

On to `CCO[Si](C)(CCCOCC1CO1)OCC` (stereo not given), for which the Potency result was “inactive”.

For `CC1C(C)(C)C2=C(C(=O)CCC2)C1(C)C` (stereo not given), the Potency entry is “inactive”.

Regarding `Oc1ccc2c(c1)Cc1ccccc1-2`, the Potency was 19.5 µM (active).

As for `C=C(C)C(=O)OCCC(F)(F)C(F)(F)C(F)(F)C(F)(F)C(F)(F)C(F)(F)F`, the Potency result is “inactive”.

`CC1=CC[C@@]23C[C@@H]1C(C)(C)[C@@H]2CC[C@H]3C`: the Potency entry is “inactive”.

On to `Cc1ccc(S(=O)(=O)NC(=O)NC2CCCCC2)cc1`, for which the Potency result was “inactive”.

As for `C[C@@H]1C[C@H]2[C@@H]3CCC4=CC(=O)C=C[C@]4(C)[C@@]3(F)[C@@H](O)C[C@]2(C)[C@@]1(O)C(=O)COP(=O)(O)O`, the Potency entry is “inactive”.

Take `O=C(O)/C=C/c1ccc(O)c(O)c1`: the Potency entry is “inactive”.

Consider `CC(C)N(C)C`, for which the Potency result was “inactive”.

Consider `CC1=CC[C@@H]2C[C@H]1C2(C)C`, for which the activity change, negative = cytotoxic is 2.23% [at 15.8 µM] (inactive).

Take `Oc1cccc2[nH]ccc12`: the Potency result is “inactive”.

For `CCCCCCCCCCCCCCCC(=O)OCC`, the Potency result is “inactive”.

Take `CC[C@H]1OC(=O)[C@H](C)[C@@H](O[C@H]2C[C@@](C)(OC)[C@@H](O)[C@H](C)O2)[C@H](C)[C@@H](O[C@@H]2O[C@H](C)C[C@H](N(C)C)[C@H]2O)[C@](C)(O)C[C@@H](C)/C(=N\OCOCCOC)[C@H](C)[C@@H](O)[C@]1(C)O`: the Potency entry was “inactive”.

Regarding `CCCCCCCC(=O)OCCCCCC`, the Potency is 3.47 µM (active).

As to `Cc1cc(CCC(=O)OCCOCCOCCOC(=O)CCc2cc(C)c(O)c(C(C)(C)C)c2)cc(C(C)(C)C)c1O`, the Potency result is “inactive”.

As for `CCC(=O)OCc1ccc(OC)cc1`, the Potency entry was “inactive”.

Turning to `CCOC(=O)N1CCC(Nc2ccc(Cl)cc2N)CC1`, the Potency result is “inactive”.

Consider `CC(C)(C)CCCCCCOC(=O)c1ccccc1C(=O)OCCCCCCC(C)(C)C`, for which the Potency result is “inactive”.

In the case of `CCCCCCCCCCCCCOC(=O)CCSCCC(=O)OCCCCCCCCCCCCC`, the activity change, negative = cytotoxic is -0.356% [at 15.8 µM] (inactive).

Regarding `CC(=O)NCCO`, the Potency result was “inactive”.

On to `CCCCCCC(CO)CCCC` (stereo not given), for which the Potency result is “inactive”.

On to `CC1CCc2nccnc21` (stereo not given), for which the Potency result is “inactive”.

Take `CC(CO)(CO)C(=O)O`: the Potency entry was “inactive”.

As for `O=CNNC=O`, the Potency entry was “inactive”.

On to `O=C(O)CN1C(=O)c2cccc3cccc(c23)C1=O`, for which the Potency entry was “inactive”.

As to `CCOC(=O)c1c(N)sc2c1CCN(Cc1ccccc1)C2`, the Potency was 21.3 µM (active).

Take `O=C1NC(=O)c2cccc3cccc1c23`: the Potency result is “inactive”.

Turning to `CCN(CC)CC(=O)Nc1c(C)cccc1C(=O)OC`, the Potency result was “inactive”.

As for `O=C(O)c1cc(Cl)cc(Cl)c1O`, the Potency result is “inactive”.

Regarding `CCN(CC)c1cccc(O)c1`, the Potency result was “inactive”.

For `O=C1CC[C@@H](C(=O)O)N1`, the Potency result was “inactive”.

Turning to `C=C(C)c1ccccc1`, the Potency result was “inactive”.

Turning to `CCCCCCCC/C=C\CCCCCCCC(=O)OCCO`, the Potency result is “inactive”.

The values above are taken from PubChem BioAssay (Tox21).
